Cross-linked residues data for 33 substances are collected here from PMC13423814.

Conditions in all cases: DSSO, in cells
Test [1] has as its target SEL1L (UniProt Q9UBV2).
Test [2] concerns the target SEPTIN2 (UniProt Q15019).
For test [3], the target named is SEPTIN8 (UniProt Q92599).
Test [4] has as its target SERBP1 (UniProt Q8NC51).
Test [5] concerns the target SF3A1 (UniProt Q15459).
Test [6] has as its target SNRPB (UniProt P14678).
Test [7] concerns the target SF3A2 (UniProt Q15428).
Test [8] concerns the target SF3B1 (UniProt O75533).
Test [9] concerns the target SF3B3 (UniProt Q15393).
In test [10] the target is SF3B6 (UniProt Q9Y3B4).
Test [11] concerns the target SH2D4A (UniProt Q9H788).
The target in test [12] is SIN3A (UniProt Q96ST3).
Test [13] concerns the target SLC25A3 (UniProt Q00325).
In test [14] the target is SNRPA (UniProt P09012).
Test [15] addresses SNW1 (UniProt Q13573).
The target of test [16] is SRSF1 (UniProt Q07955).
For test [17], the target named is SRSF6 (UniProt Q13247).
Test [18] concerns the target SRSF7 (UniProt Q16629).
In test [19] the target is THOC1 (UniProt Q96FV9).
In test [20] the target is TIMM17A (UniProt Q99595).
The target in test [21] is TMOD3 (UniProt Q9NYL9).
Test [22] concerns the target TMX1 (UniProt Q9H3N1).
Test [23] deals with TSSC4 (UniProt Q9Y5U2).
The target in test [24] is TUFM (UniProt P49411).
In test [25] the target is UGGT1 (UniProt Q9NYU2).
The target in test [26] is UTP14A (UniProt Q9BVJ6).
The target in test [27] is UTP18 (UniProt Q9Y5J1).
The target in test [28] is UTP20 (UniProt O75691).
Test [29] addresses UTP4 (UniProt Q969X6).
Test [30] concerns the target UTP6 (UniProt Q9NYH9).
In test [31] the target is VPS35L (UniProt Q7Z3J2).
In test [32] the target is YWHAZ (UniProt P63104).
Test [33] deals with ZMAT2 (UniProt Q96NC0).

SRSF3, P84103, sequence (P84103 whole entry): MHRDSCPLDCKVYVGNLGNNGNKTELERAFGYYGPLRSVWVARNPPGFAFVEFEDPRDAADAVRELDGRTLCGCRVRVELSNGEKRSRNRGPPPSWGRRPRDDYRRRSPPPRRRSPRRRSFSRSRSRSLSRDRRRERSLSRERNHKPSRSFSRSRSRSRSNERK
UTP18, sequence (Q9Y5J1 whole entry): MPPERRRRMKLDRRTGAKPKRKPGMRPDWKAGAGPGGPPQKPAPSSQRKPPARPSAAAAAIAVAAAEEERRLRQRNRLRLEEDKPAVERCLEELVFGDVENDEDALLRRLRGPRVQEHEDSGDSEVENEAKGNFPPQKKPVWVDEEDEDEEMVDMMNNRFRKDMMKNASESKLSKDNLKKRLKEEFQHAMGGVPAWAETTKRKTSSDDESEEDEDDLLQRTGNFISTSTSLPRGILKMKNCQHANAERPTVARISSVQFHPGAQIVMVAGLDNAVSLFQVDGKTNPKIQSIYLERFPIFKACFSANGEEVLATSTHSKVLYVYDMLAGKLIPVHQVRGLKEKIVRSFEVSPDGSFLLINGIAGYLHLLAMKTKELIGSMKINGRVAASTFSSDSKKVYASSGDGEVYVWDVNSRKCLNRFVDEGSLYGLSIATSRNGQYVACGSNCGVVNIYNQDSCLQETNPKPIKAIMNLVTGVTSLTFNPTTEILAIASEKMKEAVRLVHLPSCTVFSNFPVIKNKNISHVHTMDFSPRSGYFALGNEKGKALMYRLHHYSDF
SF3B3, sequence (Q15393 whole entry): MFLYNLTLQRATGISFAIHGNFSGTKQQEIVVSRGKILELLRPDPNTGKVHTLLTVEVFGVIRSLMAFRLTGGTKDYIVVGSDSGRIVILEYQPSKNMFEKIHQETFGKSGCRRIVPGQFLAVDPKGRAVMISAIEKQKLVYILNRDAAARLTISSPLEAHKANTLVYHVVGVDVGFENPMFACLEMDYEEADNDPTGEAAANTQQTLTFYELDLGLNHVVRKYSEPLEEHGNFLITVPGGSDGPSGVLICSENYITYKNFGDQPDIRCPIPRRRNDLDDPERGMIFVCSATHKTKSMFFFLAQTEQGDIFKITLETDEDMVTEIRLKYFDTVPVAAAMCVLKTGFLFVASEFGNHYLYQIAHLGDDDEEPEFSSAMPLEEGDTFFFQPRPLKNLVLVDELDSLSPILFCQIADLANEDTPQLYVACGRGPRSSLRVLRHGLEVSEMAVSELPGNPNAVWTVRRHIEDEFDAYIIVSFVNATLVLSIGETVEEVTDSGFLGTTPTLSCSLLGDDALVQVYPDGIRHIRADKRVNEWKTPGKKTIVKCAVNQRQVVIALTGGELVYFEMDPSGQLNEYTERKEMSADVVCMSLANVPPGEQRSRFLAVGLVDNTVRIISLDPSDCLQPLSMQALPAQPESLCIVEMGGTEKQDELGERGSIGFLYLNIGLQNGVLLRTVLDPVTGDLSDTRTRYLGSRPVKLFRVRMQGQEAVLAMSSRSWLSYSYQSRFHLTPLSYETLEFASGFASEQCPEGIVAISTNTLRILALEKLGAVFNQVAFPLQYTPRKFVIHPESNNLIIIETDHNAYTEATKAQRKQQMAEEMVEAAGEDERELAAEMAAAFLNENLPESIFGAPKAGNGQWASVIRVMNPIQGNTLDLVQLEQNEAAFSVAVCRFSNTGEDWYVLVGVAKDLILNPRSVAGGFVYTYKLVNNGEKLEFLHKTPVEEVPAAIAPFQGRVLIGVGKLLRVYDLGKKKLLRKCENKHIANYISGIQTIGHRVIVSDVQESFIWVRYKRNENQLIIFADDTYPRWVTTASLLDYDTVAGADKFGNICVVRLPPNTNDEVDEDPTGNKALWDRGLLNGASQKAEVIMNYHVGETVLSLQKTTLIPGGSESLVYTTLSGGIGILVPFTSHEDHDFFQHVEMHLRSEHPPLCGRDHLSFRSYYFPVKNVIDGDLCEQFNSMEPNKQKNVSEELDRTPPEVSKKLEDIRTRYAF
TMX1, sequence (Q9H3N1 whole entry): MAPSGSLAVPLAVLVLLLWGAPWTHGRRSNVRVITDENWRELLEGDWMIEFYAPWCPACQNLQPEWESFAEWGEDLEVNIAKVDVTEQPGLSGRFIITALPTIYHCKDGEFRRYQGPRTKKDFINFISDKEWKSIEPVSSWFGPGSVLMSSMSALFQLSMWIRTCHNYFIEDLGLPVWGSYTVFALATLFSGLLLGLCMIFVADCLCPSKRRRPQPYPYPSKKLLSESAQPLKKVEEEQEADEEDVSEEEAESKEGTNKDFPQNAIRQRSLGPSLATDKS
PRPF38A, Q8NAV1, sequence (Q8NAV1 whole entry): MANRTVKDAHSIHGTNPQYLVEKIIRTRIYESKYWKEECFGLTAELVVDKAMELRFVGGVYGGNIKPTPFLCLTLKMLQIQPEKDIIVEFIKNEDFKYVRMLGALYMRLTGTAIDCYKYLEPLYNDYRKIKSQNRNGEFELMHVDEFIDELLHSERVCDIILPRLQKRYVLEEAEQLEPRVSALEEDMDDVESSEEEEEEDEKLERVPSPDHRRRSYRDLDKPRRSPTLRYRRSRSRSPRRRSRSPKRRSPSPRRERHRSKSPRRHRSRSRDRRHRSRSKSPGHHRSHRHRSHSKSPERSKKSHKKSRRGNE
VPS35L, sequence (Q7Z3J2 whole entry): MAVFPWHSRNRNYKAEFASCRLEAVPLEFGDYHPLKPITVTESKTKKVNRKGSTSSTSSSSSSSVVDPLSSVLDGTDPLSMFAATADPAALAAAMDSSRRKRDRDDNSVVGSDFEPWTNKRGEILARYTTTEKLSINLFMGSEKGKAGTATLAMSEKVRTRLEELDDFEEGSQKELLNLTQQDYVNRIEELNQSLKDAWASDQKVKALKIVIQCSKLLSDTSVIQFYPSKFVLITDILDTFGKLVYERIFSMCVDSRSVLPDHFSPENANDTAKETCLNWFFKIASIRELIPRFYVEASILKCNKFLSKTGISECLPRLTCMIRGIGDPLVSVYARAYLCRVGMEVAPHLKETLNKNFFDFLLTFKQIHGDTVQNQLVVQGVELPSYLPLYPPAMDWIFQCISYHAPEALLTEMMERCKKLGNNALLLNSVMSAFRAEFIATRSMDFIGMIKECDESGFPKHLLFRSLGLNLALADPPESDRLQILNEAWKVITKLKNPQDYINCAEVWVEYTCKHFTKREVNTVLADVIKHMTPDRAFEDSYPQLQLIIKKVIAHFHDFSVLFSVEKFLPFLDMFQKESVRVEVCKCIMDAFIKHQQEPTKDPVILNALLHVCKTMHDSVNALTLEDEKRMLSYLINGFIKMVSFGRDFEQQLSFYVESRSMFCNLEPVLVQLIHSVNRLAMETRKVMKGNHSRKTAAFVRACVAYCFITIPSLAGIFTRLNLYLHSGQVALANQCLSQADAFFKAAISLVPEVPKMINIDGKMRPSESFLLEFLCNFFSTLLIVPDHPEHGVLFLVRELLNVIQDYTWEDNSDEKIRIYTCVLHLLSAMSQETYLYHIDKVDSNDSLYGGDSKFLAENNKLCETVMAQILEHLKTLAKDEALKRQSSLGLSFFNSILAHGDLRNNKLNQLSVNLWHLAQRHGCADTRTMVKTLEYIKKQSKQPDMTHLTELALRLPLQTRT
SF3B1, sequence (O75533 whole entry): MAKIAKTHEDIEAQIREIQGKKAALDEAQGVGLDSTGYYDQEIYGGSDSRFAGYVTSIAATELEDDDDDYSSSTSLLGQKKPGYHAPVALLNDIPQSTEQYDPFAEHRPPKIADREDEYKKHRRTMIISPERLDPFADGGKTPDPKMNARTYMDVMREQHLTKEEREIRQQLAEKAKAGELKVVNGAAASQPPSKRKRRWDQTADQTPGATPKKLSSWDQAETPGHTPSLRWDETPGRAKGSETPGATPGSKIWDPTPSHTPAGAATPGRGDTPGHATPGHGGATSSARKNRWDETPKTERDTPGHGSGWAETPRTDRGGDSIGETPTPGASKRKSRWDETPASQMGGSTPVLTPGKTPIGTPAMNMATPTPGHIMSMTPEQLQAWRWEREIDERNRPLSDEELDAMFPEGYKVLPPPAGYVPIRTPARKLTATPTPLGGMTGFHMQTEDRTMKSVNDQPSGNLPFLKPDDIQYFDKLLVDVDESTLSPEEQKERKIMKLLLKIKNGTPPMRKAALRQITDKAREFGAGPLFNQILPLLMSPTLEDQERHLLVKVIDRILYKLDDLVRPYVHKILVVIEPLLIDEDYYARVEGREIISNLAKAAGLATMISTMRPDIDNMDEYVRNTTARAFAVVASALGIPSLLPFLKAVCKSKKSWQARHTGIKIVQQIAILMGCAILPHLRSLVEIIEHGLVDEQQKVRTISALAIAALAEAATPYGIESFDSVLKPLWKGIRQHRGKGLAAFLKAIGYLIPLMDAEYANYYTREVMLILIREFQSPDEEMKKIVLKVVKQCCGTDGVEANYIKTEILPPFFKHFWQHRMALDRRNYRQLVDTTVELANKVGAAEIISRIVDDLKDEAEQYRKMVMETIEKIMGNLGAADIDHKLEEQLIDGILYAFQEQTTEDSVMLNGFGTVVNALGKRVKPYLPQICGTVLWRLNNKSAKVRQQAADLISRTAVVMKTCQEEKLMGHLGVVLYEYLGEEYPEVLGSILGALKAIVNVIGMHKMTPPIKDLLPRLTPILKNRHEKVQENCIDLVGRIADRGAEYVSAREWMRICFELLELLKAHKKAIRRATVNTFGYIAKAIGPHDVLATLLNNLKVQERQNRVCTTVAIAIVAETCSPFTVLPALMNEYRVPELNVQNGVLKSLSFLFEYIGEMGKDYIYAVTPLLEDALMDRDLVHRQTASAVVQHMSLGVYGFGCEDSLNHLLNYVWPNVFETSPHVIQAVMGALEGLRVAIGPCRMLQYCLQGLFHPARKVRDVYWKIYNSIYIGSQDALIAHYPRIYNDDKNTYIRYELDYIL
SRSF1, sequence (Q07955 whole entry): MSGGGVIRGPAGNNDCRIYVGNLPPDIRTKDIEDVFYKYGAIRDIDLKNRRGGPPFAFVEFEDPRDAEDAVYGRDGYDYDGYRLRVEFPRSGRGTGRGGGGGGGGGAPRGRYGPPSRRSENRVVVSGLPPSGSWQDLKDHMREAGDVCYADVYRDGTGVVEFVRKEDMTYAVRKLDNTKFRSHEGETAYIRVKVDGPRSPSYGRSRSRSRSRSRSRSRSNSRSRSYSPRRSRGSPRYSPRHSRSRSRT

ERLEC1, Q96DZ1: in test [1], the cross-linked residues entry is “K292 - K504”. On to SEPTIN6, Q14141, for which the cross-linked residues result in test [2] was “K191 - K249”. On to SEPTIN7, Q16181, for which, in [3], the cross-linked residues result is listed as “K373 - K362”.

Regarding RPS28, P62857, the cross-linked residues entry in test [4] is recorded as “K16 - K140”.

RPS20, P60866: the cross-linked residues result in [4] is reported as “K4 - K39”. SNRPA1, P09661: the cross-linked residues result in [5] is “K221 - K188”; in [6], “K172 - K57”. In the case of DNAJC8, O75937, the cross-linked residues entry in [7] is “K135 - K10”.

Turning to HTATSF1, O43719, in [8], the cross-linked residues result is given as “K297 - S332”. For the substance SF3A3, Q12874, the cross-linked residues result in [9] is recorded as “K496 - K974”.

SF3B2, Q13435: the cross-linked residues entry in test [9] is given as “K605 - K1074”. As for SF3A2, Q15428, in test [10], the cross-linked residues entry is recorded as “T11 - K105”. As to PPP1CB, P62140, the cross-linked residues entry in test [11] is on record as “K25 - K105”.

Regarding HDAC1, Q13547, the cross-linked residues result in test [12] is recorded as “K74 - K569”.

Take COX4I1, P13073: the cross-linked residues entry in [13] is listed as “K60 - K295”. On to SNRPB2, P08579, for which the cross-linked residues entry in test [14] is listed as “K57 - K96”.

As for PLRG1, O43660, in [15], the cross-linked residues result is reported as “K363 - K153”.

Regarding SRSF3, P84103, the cross-linked residues entry was “K23 - K30” in test [16], “K23 - K101” in test [17] and “K85 - K24” in [18].

THOC2, Q8NI27: in [19], the cross-linked residues entry was “K307 - K408”. As to TIMM50, Q3ZCQ8, in test [20], the cross-linked residues result is reported as “T46 - K56”. As to FLNA, P21333, the cross-linked residues entry in test [21] is “K876 - K337”. Turning to CANX, P27824, the cross-linked residues entry in test [22] is listed as “K516 - K279”.

Turning to SNRNP200, O75643, in test [23], the cross-linked residues result is given as “K1883 - K234”.

Consider HSPD1, P10809, for which the cross-linked residues result in [24] is recorded as “K292 - K421”. As to SELENOF, O60613, in test [25], the cross-linked residues entry is recorded as “T82 - K362”. On to UTP20, O75691, for which the cross-linked residues entry in [26] is listed as “K2250 - K122”. Take WDR36, Q8NI36: the cross-linked residues entry in test [27] is on record as “K179 - S171”.

For PWP2, Q15269, the cross-linked residues result in test [27] is given as “K260 - K172”.

For RRP9, O43818, in test [28], the cross-linked residues result is “K113 - K69”. For the substance WDR43, Q15061, the cross-linked residues entry in [29] was “K594 - K386”.

On to WDR46, O15213, for which, in test [30], the cross-linked residues entry was “K83 - K81”. For the substance CCDC22, O60826, the cross-linked residues entry in test [31] is “K519 - K630”. Consider YWHAB, P31946, for which the cross-linked residues result in test [32] is given as “K13 - K68”. With PRPF38A, Q8NAV1, the cross-linked residues entry in [33] is “K7 - K45”.
